Test results as given in PubChem BioAssay (EPA / NIEHS).
Inconclusive results are not listed. Activity calls are given as the source filed them. How the source made its calls, unless noted: active means hit-call score of the fitted dose curve at least 0.9, where 1 is the maximum; inactive means score below 0.9.

Experiments:
[1] = ACEA_ER_80hr: ACEA Biosciences xCELLigence Real-Time Cell Analysis on Estrogen Receptor Agonism for Proliferation (AID 2282667; active means hit-call score of the fitted dose curve at least 0.9, where 1 is the maximum); conditions: T47D proliferation, impedance (xCELLigence), 80 h
Summary of the method: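 Cell-growth kinetics were measured by impedance in T47D cells treated continuously with compound (top 100 uM final, 1:4 steps, 8 points). Activity at 80 h was scored as signal gain over the DMSO baseline.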

[2] = ATG_CRE_CIS: Attagene CIS-FACTORIAL HepG2 Assay for human cAMP Responsive Element (CRE) binding protein 3 (AID 2282926); conditions: HepG2 CRE cis-reporter, Attagene multiplexed mRNA; actives raise or lower the signal
Summary of the method: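 Cells carrying cis-regulated reporter constructs respond through their own endogenous factors. After 24 h treatment, RNA is reverse-transcribed, amplified, labelled and sized by capillary electrophoresis; up- and down-regulation are both scored against vehicle.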

[3] = target: CCAAT/enhancer-binding protein beta (Homo sapiens) (UniProt P17676); experiment: ATG_C_EBP_CIS: Attagene CIS-FACTORIAL HepG2 Assay for human CCAAT/Enhancer Binding Protein (C/EBP) beta (AID 2282927); conditions: HepG2 Attagene cis-factorial transcription factor reporter; actives raise or lower the signal
CCAAT/enhancer-binding protein beta (Homo sapiens), sequence (P17676 whole entry, looked up): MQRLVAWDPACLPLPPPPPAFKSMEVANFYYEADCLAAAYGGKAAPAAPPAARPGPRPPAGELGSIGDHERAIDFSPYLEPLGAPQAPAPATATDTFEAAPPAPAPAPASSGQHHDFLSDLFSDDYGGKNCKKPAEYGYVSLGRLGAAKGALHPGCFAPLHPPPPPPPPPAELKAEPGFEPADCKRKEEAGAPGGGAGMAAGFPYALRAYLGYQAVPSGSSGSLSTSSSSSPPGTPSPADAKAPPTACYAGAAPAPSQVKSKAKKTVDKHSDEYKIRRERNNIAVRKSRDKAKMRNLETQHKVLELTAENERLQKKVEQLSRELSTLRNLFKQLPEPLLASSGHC
Summary of the method: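 Transiently transfected HepG2 (MRTU library, endogenous TF-driven promoters); 24 h dosing; total RNA → oligo(dT) RT → PCR → 6-FAM primer extension → HpaI digest → CE; fit bidirectionally vs DMSO.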

[4] = ATG_CMV_CIS: Attagene CIS-FACTORIAL HepG2 Assay for human CMV (Internal Marker) (AID 2282928); conditions: HepG2 CMV promoter reporter, transcription factor profiling; actives raise or lower the signal;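 further: endpoint acts as a background internal control marker rather than a target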
Summary of the method: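 Bidirectional fits against DMSO are applied to reporter mRNA, read by RT-PCR with capillary electrophoresis, from HepG2 cells exposed 24 h. The endpoint serves as an internal CMV background marker within the cis-factorial reporter panel.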

[5] = target: Aryl hydrocarbon receptor (Homo sapiens) (UniProt P35869); experiment: ATG_Ahr_CIS: Attagene CIS-FACTORIAL HepG2 Assay for human Aryl Hydrocarbon Receptor (Ahr) (AID 2282930); conditions: HepG2 AhR cis-factorial reporter transcription; actives raise or lower the signal
Aryl hydrocarbon receptor (Homo sapiens), sequence (P35869 whole entry, looked up): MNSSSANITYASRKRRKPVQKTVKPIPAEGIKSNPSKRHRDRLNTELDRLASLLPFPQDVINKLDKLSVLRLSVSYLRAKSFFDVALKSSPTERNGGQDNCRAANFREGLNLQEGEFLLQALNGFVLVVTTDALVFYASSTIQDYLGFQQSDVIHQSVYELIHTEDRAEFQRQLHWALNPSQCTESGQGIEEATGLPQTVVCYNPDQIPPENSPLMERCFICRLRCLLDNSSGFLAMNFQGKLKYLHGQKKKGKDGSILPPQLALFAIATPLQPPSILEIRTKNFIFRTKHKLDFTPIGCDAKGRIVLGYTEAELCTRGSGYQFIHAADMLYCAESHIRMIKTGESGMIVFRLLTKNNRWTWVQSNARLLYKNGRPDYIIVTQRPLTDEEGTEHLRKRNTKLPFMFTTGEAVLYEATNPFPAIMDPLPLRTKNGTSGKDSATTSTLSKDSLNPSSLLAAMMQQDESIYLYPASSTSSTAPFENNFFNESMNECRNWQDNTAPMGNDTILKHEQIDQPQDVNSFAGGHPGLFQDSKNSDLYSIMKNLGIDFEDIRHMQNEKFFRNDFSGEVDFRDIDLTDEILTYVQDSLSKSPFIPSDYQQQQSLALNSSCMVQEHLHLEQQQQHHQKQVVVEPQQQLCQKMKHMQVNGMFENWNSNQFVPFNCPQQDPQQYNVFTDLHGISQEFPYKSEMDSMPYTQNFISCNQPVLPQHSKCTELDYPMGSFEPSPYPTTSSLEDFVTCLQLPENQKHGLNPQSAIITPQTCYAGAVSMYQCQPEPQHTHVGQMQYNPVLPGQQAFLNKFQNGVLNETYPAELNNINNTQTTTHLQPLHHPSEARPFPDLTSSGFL
Summary of the method: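 Read-out: reporter mRNA quantified by RT-PCR with fluorescent primer extension and capillary electrophoresis. Human HepG2 liver cells carried transfected cis-promoter reporter units and were exposed to chemical for 24 h; gain or loss fitted relative to DMSO.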

[6] = ATG_AP_1_CIS: Attagene CIS-FACTORIAL HepG2 Assay for human Activator Protein 1 (AP-1) (AID 2282931); conditions: HepG2 Attagene cis-factorial AP-1 reporter mRNA; actives raise or lower the signal
Summary of the method: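 Fluorescence of labelled PCR fragments separated by capillary electrophoresis gives reporter mRNA levels. HepG2 with transfected cis-regulated reporter units, 24 h exposure; DMSO serves as baseline for bidirectional curve fits.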

[7] = ATG_AP_2_CIS: Attagene CIS-FACTORIAL HepG2 Assay for human Activator Protein 2 (AP-2) (AID 2282932); conditions: HepG2 AP-2 cis-reporter, Attagene transcription factor profiling; actives raise or lower the signal
Summary of the method: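 Read-out: fluorescent reporter mRNA via RT-PCR and capillary electrophoresis, 24 h post-dose in transiently transfected HepG2. Endogenous factors drive cis-promoter reporters; gain or loss of signal fitted bidirectionally against DMSO.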

[8] = ATG_BRE_CIS: Attagene CIS-FACTORIAL HepG2 Assay for human Bone Morphogenetic Protein (BMP) Response Element (BRE) (AID 2282933); conditions: HepG2 BMP response element reporter, Attagene transcription factor profiling; actives raise or lower the signal
Summary of the method: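 Fluorescence-labelled reporter cDNA fragments, separated by capillary electrophoresis, gave the signal for this component of a 52-readout multiplex. HepG2 cells were transfected, exposed to chemicals for 24 h, and compared with DMSO using bidirectional fitting.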

[9] = target: Retinoic acid receptor alpha (Homo sapiens) (UniProt P10276); experiment: ATG_DR5_RAR_CIS: Attagene CIS-FACTORIAL HepG2 Assay for human Retinoic Acid Receptor Alpha (RARE), DR5 submotif (AID 2282934); conditions: HepG2 Attagene cis-factorial RARE DR5 reporter, mRNA; actives raise or lower the signal;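 on AC50: reporter responds to endogenous RAR alpha beta and gamma in HepG2 not RARA alone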
Retinoic acid receptor alpha (Homo sapiens), sequence (P10276 whole entry, looked up): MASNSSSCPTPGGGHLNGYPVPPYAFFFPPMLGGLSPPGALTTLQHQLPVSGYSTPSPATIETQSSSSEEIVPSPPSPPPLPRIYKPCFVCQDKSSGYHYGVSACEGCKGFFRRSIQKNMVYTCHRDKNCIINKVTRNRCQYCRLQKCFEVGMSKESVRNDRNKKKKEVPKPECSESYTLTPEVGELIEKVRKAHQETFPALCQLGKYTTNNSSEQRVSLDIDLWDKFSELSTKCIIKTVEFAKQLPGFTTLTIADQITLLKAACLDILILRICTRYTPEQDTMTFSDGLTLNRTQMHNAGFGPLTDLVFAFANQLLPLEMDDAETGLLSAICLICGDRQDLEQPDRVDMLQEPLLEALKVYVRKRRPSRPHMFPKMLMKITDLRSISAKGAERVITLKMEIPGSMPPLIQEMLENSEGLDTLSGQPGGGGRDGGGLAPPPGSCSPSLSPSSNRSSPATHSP
Summary of the method: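 Read-out: DR5-driven reporter transcript measured by RT-PCR, 6-FAM primer extension, HpaI digest and capillary electrophoresis. Human HepG2 liver cells carry transiently transfected cis-element reporter constructs; dosing lasts 24 h. Gain or loss of signal fitted against DMSO baseline.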

[10] = target: Transcription factor E2F1 (Homo sapiens) (UniProt Q01094); experiment: ATG_E2F_CIS: Attagene CIS-FACTORIAL HepG2 Assay for human E2F Transcription Factor 1 (AID 2282935); conditions: HepG2 Attagene cis-reporter, E2F reporter RNA transcripts; actives raise or lower the signal
Transcription factor E2F1 (Homo sapiens), sequence (Q01094 whole entry, looked up): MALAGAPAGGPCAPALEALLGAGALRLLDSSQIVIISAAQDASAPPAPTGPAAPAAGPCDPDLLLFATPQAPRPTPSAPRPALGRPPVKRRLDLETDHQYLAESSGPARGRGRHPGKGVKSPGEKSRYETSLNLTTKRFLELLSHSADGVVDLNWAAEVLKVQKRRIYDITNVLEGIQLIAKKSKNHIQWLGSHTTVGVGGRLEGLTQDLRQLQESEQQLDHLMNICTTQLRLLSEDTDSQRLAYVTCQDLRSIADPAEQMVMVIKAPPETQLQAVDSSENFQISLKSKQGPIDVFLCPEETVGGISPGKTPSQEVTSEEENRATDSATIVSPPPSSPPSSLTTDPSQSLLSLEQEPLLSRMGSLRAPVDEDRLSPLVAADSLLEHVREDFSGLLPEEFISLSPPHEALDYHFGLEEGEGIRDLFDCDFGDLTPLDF
Summary of the method: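 Transient MRTU transfection of HepG2; 24 h compound exposure; RNA → oligo(dT) RT → PCR → FAM label → HpaI cut → CE fluorescence. Gain/loss of signal fit against DMSO.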

[11] = ATG_E_Box_CIS: Attagene CIS-FACTORIAL HepG2 Assay for human Enhancer Box (E-box) (AID 2282936); conditions: HepG2 E-box cis-reporter transcription, actives raise or lower the signal
Summary of the method: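 Transiently transfected HepG2, endogenous TF-driven reporters, 24 h dosing. Readout: RT-PCR plus capillary electrophoresis of fluorescent reporter fragments. Gain or loss of signal fitted bidirectionally against DMSO baseline.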

[12] = ATG_M_61_CIS: Attagene CIS-FACTORIAL HepG2 Assay for M61 Transcription Factor (Internal Marker) (AID 2282937); conditions: HepG2 Attagene CIS-FACTORIAL M61 internal marker reporter; actives raise or lower the signal
Summary of the method: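 This endpoint serves as an internal background control within a multiplexed HepG2 cis-reporter panel. Cells are exposed for 24 h; reporter mRNA is amplified, fluorescently labelled and sized by capillary electrophoresis, with DMSO as negative control.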

[13] = ATG_EGR_CIS: Attagene CIS-FACTORIAL HepG2 Assay for human Early Growth Response 1 (EGR1) (AID 2282938); conditions: HepG2 Attagene CIS-FACTORIAL EGR reporter mRNA; actives raise or lower the signal
Summary of the method: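 HepG2, transient MRTU transfection (cis promoters), 24 h compound. RNA → RT (oligo-dT) → PCR → 6-FAM labelling → HpaI cut → CE fluorescence. Bidirectional fit, DMSO baseline.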

[14] = ATG_M_19_CIS: Attagene CIS-FACTORIAL HepG2 Assay for M19 Transcription Factor (Internal Marker) (AID 2282939); conditions: HepG2 Attagene CIS-FACTORIAL M19 internal marker reporter; actives raise or lower the signal
Summary of the method: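 HepG2, MRTU transient transfection, 24 h dosing. Total RNA → RT-PCR → 6-FAM primer extension → HpaI digest → CE fluorescence. Bidirectional curve fit, DMSO negative control.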

[15] = ATG_Ets_CIS: Attagene CIS-FACTORIAL HepG2 Assay for human Erythroblast Transformation Specific (ETS) (AID 2282941); conditions: HepG2 ETS cis-reporter transcription, actives raise or lower the signal
Summary of the method: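 Endogenous transcription factor activity read as reporter mRNA via RT-PCR and capillary electrophoresis, with gain or loss fitted bidirectionally against DMSO. Human HepG2 liver cells, transiently transfected CIS reporter constructs, 24 h exposure.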

[16] = target: Hepatocyte nuclear factor 3-beta (Homo sapiens) (UniProt Q9Y261); experiment: ATG_FoxA2_CIS: Attagene CIS-FACTORIAL HepG2 Assay for human Forkhead box A2 (FOXA2) (AID 2282942); conditions: HepG2 cis-reporter transcription factor activity, 24 h; actives raise or lower the signal
Hepatocyte nuclear factor 3-beta (Homo sapiens), sequence (Q9Y261 whole entry, looked up): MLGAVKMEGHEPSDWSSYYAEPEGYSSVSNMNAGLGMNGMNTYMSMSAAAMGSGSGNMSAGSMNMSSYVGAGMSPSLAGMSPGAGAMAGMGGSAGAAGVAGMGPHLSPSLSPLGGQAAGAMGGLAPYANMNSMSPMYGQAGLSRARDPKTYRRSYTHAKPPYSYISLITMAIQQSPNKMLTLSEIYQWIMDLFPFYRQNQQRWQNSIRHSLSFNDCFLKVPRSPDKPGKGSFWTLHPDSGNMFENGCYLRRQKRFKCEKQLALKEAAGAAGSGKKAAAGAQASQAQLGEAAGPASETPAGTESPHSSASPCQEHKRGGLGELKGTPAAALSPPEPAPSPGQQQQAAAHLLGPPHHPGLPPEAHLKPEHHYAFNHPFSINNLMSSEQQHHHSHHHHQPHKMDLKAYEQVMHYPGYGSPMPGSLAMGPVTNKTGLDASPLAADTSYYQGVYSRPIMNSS
Summary of the method: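 Cells: HepG2, transient multiplex reporter transfection. Exposure 24 h. Detection: reporter-specific RT-PCR, fluorescent labelling, restriction digest, capillary electrophoresis. Analysis: bidirectional curve fit, DMSO as negative control.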

[17] = ATG_FoxO_CIS: Attagene CIS-FACTORIAL HepG2 Assay for human Forkhead box O (FoxO) (AID 2282943); conditions: HepG2 Attagene cis-reporter, FoxO element, mRNA; actives raise or lower the signal
Summary of the method: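 Read-out: fluorescence of 6-FAM-labelled reporter cDNA fragments resolved by capillary electrophoresis. Transiently transfected HepG2 cells were dosed for 24 h; activity fitted in both directions relative to DMSO controls.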

[18] = ATG_GATA_CIS: Attagene CIS-FACTORIAL HepG2 Assay for human GATA Binding Protein (AID 2282944); conditions: HepG2 GATA cis-element reporter, Attagene multiplex mRNA; actives raise or lower the signal
Summary of the method: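 Cells: HepG2, transiently transfected with cis-regulated reporter transcription units. Exposure: 24 h. Detection: RT-PCR plus capillary electrophoresis of FAM-labeled fragments. Analysis: bidirectional, DMSO as baseline.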

[19] = ATG_ERE_CIS: Attagene CIS-FACTORIAL HepG2 Assay for Estrogen Response Element (ERE) (AID 2282940); conditions: HepG2 ERE cis-reporter, Attagene RNA transcript; actives raise or lower the signal
Summary of the method: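 After a 24 h chemical treatment, RNA from reporter-transfected HepG2 cells is reverse-transcribed, PCR-amplified and fluorescently labelled. Fragments separated by capillary electrophoresis give reporter signal; DMSO serves as negative control.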

[20] = ATG_DR4_LXR_CIS: Attagene CIS-FACTORIAL HepG2 Assay for human Liver X Receptor (LXR), DR4 submotif (AID 2282929); conditions: HepG2 Attagene DR4 cis-reporter, mRNA transcription; actives raise or lower the signal
Summary of the method: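 Endogenous factor activity at a DR4 cis-element is read as reporter mRNA in transiently transfected HepG2 cells. Exposure lasts 24 h; transcripts are amplified, fluorescently labelled and sized by capillary electrophoresis, with DMSO as baseline.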

Measured: AC50

Cc1cc(O)c(C(C)(C)C)cc1C(C)(C)C
active: [4] 9.14 µM | [6] 11.1 µM | [11] 13.9 µM
not listed: [19] | [20]
inactive: all other assays above

CNS(=O)(=O)C(F)(F)C(F)(F)C(F)(F)C(F)(F)C(F)(F)C(F)(F)C(F)(F)C(F)(F)F
active: [6] 13.7 µM
not listed: [16] | [20]
inactive: all other assays above

Cc1ccc(O)c(-n2nc3ccccc3n2)c1
active: [5] 7.41 µM | [19] 10.4 µM
not listed: [11] | [16] | [20]
inactive: all other assays above

CN1CN(C)CN(C)C1
not listed: [20]
inactive: all other assays above

O=C1C=CC(=O)N1c1ccccc1
not listed: [5] | [11] | [19]
inactive: all other assays above

Nc1cccnc1N
active: [6] 16.7 µM | [9] 65.8 µM
not listed: [5] | [20]
inactive: all other assays above

CCC/C=C/CO
not listed: [16] | [19] | [20]
inactive: all other assays above

C[Si](Cl)(Cl)CCC(F)(F)C(F)(F)C(F)(F)C(F)(F)C(F)(F)C(F)(F)F
not listed: [5] | [11]
inactive: all other assays above
